Only a sample is shown.
aSyn UTR act = Activators via SNCA 5'UTR binding, MLPCN | activity score, % (tested at 7.5 µM), hits read low | alpha-synuclein 5'UTR reporter, activators screen | 300,000 tested, 7.1% active; in the data active means activity score below about -60%
A number is an active result; - = inactive.

SMILES	aSyn UTR act
CN1C(c2ccc(F)cc2)=CS/C1=C(/C#N)c1nnc(N2CCOCC2)n1-c1ccccc1	-73.7
COc1ccc(NCC(=O)Nc2ccccc2C#N)cc1Cl	-67.9
Cc1ccc(NC2CC(=O)N(Cc3ccccc3)C2=O)cc1 (stereo not given)	-66
CC(=O)Oc1ccc(C(=O)Nc2ccc(C3(C#N)CCCC3)cc2)cc1	-142
COc1ccccc1Nc1nc2ccccc2n1C	-122
Oc1cccc(C(Nc2nccs2)c2ccc3cccnc3c2O)c1 (stereo not given)	-
COc1cc(OC)cc(C(=O)O/N=C(\N)c2ccncc2)c1	-68
O=[N+]([O-])c1ccc(CSc2nc3ccccc3o2)cc1	-133.2
Cc1ccccc1C(=O)N/N=C/c1ccccn1	-80
O=C(NC12CC3CC(CC(C3)C1)C2)c1ccc(-c2ccc(Cl)cc2)o1	-251
O=C(Nc1ccccc1C(F)(F)F)c1cc(-c2ccccc2O)on1	-141
COc1ccccc1CNC(=O)Cc1ccccc1	-77
CSc1ccc(-c2nc(CSCC(=O)N3CCOCC3)c(C)o2)cc1	-77.5
Cc1ccc(-c2cc(-c3ccc(F)cc3)n[nH]2)c(O)c1	-86
Cc1cc(C(=O)Nc2sc3c(c2C#N)CCCCC3)cs1	-94
COc1cc(OC)cc(C(=O)/C=C2\Sc3ccccc3N2C)c1	-154
CC(=O)c1cnc2cc(-c3cccc(Br)c3)nn2c1C	-213
Cc1ccc(N2CCN(C(=O)c3cn(CC4CCCCC4)nn3)C(C)C2)cc1 (stereo not given)	-154
CC(=O)O[C@H]1C(=O)[C@]2(C)[C@H]([C@H](OC(=O)c3ccccc3)[C@]3(O)C[C@H](OC(=O)[C@H](O)[C@@H](NC(=O)c4ccccc4)c4ccccc4)C(C)=C1C3(C)C)[C@]1(OC(C)=O)CO[C@@H]1C[C@@H]2O	-
CCc1nc2oc3ccccc3c(=O)c2c(=O)n1-c1ccc(C)cc1	-138.5
CC(C)(C)C(=O)NC(=S)Nc1ccc(F)cc1	-84
O=C(Nc1ccc2c(c1)OCCO2)N1CCN(Cc2ccccc2)CC1	-66
C=CCn1c(C)cc(C(=O)CSc2nc3ccccc3o2)c1C	-136.5
COc1cc(OC)c(OC)cc1/C=C/c1cc(C(F)(F)F)[nH]c(=O)n1	-121
CN(C)/C=C1\N=C(c2ccc3c(c2)OCO3)OC1=O	-116
SMILES	aSyn UTR act
COc1ccccc1NC(=O)c1sc(Cl)nc1C	-69
CCC(CC)c1nnc(NC(=O)c2ccc3c(c2)OCO3)s1	-169.1
O=C(O)C1CC=CCC1C(=O)Nc1ccc2c(c1)OCCO2 (stereo not given)	-73
CC1CCN(c2ccc(NC(=O)Cc3ccccc3)cc2)CC1	-82
CSc1ccc(-c2nc(CN(C)C3CCOC3)c(C)o2)cc1 (stereo not given)	-81
COc1nc(NC2CCCCC2)nc(NC(C)(C)C)n1	-69.8
CCOC(=O)N1CCC(NC(=O)c2ccc3c(c2)sc2nc(-c4cccc(OC)c4)cn23)CC1	-213
COc1ccc(C(=O)NC(=O)COC(=O)c2ccc3ncsc3c2)cc1	-82
O=C(Nc1nnc(-c2ccccc2Cl)s1)c1ccccc1F	-172.7
Cc1nn(-c2ccccc2)c2sc(C(=O)NC3CC3)cc12	-100
CC(/C=N/Nc1nnc(C)c(=O)[nH]1)=C\c1ccccc1	-97.3
O=C(CSc1nc2cc(Cl)ccc2s1)c1ccco1	-210
COc1ccc(N2CS(=O)(=O)/C(=C/N(C)C)C2=O)cc1	-93
CCOc1ccc(NC2=C(Cl)C(=O)N(C3CCCCC3)C2=O)cc1	-102
CCC(C)(C)C1CCC(=NNC(=O)c2ccoc2C)CC1 (stereo not given)	-112
CC1CCCN(C(=O)Nc2ccc(Br)cc2Cl)C1 (stereo not given)	-91
CCOc1cccc(-c2csc(C3COc4ccccc4O3)n2)c1 (stereo not given)	-106
Cc1cc2cc(CCNC(=O)c3cccs3)c(=O)[nH]c2cc1C	-149
CC(=O)c1ccc(OCc2cc(C(=O)NC3CCCCC3)no2)cc1	-80.7
CCN(CC)c1ccc(Nc2cc3n(c(=O)n2)CCc2cc(OC)c(OC)cc2-3)cc1	-
O=C(Cc1cccs1)N/N=C/C=C\c1ccco1	-78
CC1CCCC(C)N1C(=O)C1CC(c2ccc(F)cc2)=NO1 (stereo not given)	-83.8
CC(=O)Nc1ccc(NC(=O)CN(c2cccc([N+](=O)[O-])c2)S(C)(=O)=O)cc1	-
COc1cccc(NC(=O)c2cc3ccccc3cc2OC)c1	-151
COc1ccc(/C=C/C(=O)c2ccc[nH]2)cc1OC	-146
SMILES	aSyn UTR act
CCC1CCCCN1C(=O)CCCOc1ccccc1 (stereo not given)	-113.3
COC(=O)c1sc(NC(=O)Cc2cccs2)nc1C	-69
COc1ccc(OC)c(NC(=O)c2cc(-c3cc(C)c(C)cc3O)n[nH]2)c1	-95
O=C(N/N=C/c1ccccc1O)C1CC(=O)N(c2ccc(Cl)cc2)C1 (stereo not given)	-
Cc1c(C(=O)Nc2ccccc2F)sc2nc3n(c(=O)c12)CCC3	-111.2
O=C(N[C@@H](Cc1c[nH]c2ccccc12)C(=O)NC1CC1)c1ccccc1Cl	-160
O=C1S/C(=C\C=C\c2ccco2)C(=O)N1c1ccccc1	-216.6
Cc1csc(NC(=O)c2cc3c(s2)-c2ccccc2OC3)n1	-211.1
COc1ccc(C(=O)NCCCc2ccccc2)cc1	-149
CC(C)c1ccc(NC(=O)[C@H](Cc2c[nH]c3ccccc23)NC(=O)[C@@H]2Cc3ccccc3CN2)cc1	-
CC(=O)c1ccc(OCc2cc(C(=O)N3CCCCC3c3cccnc3)no2)cc1 (stereo not given)	-82.8
O=C(COc1ccc2ccc(=O)oc2c1)c1ccccc1	-102
CCOc1ccc(-c2nnc(SCC(=O)N3CCCC3)o2)cc1	-101.3
COc1ccc(-c2csc(NC(=O)c3ccccc3NS(=O)(=O)c3ccc(F)c(F)c3)n2)cc1	-
CSc1ccccc1OCc1cc(C(=O)N2CCSCC2)no1	-113
CCNC(=O)C(=O)Nc1ccc(OC)c(Cl)c1	-83.4
S=c1nc2ccccc2c2nc(-c3ccccc3)[nH]n12	-64
O=[N+]([O-])c1ccccc1OCCCn1cnc2ccccc21	-100.2
O=C(NC1=NCCS1)C1COc2ccccc2O1 (stereo not given)	-
O=[N+]([O-])c1ncccc1OCc1ccc(Cl)c(Cl)c1	-121.3
CC(C)(C)N=C1NN=C(c2cc3ccccc3o2)CS1	-74
CCS(=O)(=O)n1nc(-c2ccc(Cl)cc2)nc1SC	-69.6
Cc1nn(-c2ccccc2)c(N)c1-c1ccccc1	-72
CN=Cc1nc(-c2ccccc2)oc1O	-97
COC1=C(C)C(O)=C(C(=O)/C=C/c2ccccc2)C(=O)C1(C)C	-104.3
SMILES	aSyn UTR act
CN(C(=O)c1ccc(NC(=O)c2ccco2)cc1)c1ccccc1	-76
Cc1ccc(OCC(=O)c2c[nH]c3ccccc23)c([N+](=O)[O-])n1	-67
Cc1ccc(-c2nc3ccccc3[nH]2)cn1	-99
COc1ccc(-c2nnc(-c3cccs3)o2)cc1OC	-148
Cc1ccc(OCc2nc(-c3cccs3)no2)c([N+](=O)[O-])c1	-64
Cc1[nH]c2ccccc2c1/C=N/NC(=O)c1cccc([N+](=O)[O-])c1	-65
c1ccc(-c2nnc(SCc3cn4ccsc4n3)o2)cc1	-75.2
Cc1csc(NC(=O)c2sccc2C)n1	-68
O=C(Nc1cc2c(cc1Cl)OCCCO2)c1ccco1	-144
CCOC(=O)c1c(C)[nH]c2cc(Br)c(O)cc12	-92
CCOC(=O)c1cnn(-c2ncnc3c2cnn3C)c1N	-93.8
COc1ccc(Nc2oc(-c3ccc(OC)cc3)nc2C#N)cc1	-132
COc1cccc(-n2cc3c(=O)n(C)c(=O)n(C)c3c2)c1	-86.3
CC(C)(C)NC(=O)CN(C(=O)CNS(=O)(=O)c1ccccc1)c1ccc2c(c1)OCCO2	-86
COc1ccc(NC(=O)c2ccc3nc(C)sc3c2)cc1	-124
Cc1ccc(NC(=O)Nc2cnccn2)cc1Cl	-74

Assay outcomes (PubChem)
